Only some compounds are listed: those with a hit (about 2.7% of all), similar ones and a draw of the others.
FAS-TE inh: blocks the thioesterase domain of human fatty acid synthase | P49327 | recombinant FAS-TE, OMFH fluorogenic substrate, fluorescence endpoint | inhibition, % at 15 µM | 360,000 compounds, 0.67% hits | AID 602261;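 active = compounds whose normalised, plate-corrected inhibition of enzyme fluorescence in the single-dose primary screen is 50% or more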
PfG6PD inh: PfG6PD (Plasmodium falciparum) enzyme inhibition; 350,000 compounds, 0.78% hits; AID 504690; inhibition, % at 20 µM; PfGluPho enzyme, NADPH resazurin-diaphorase fluorescence;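 active = inhibition reaching at least a set limit at 20 µM in the primary screen, cut at about 59% in these data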
Neddylation inh: blocks human cullin neddylation; TR-FRET cullin neddylation, biochemical; P61081+Q13564; calls only at 25 µM; 360,000 compounds, 0.58% hits; in the data active = inhibition above about 36%
Target sequence (P61081 whole entry, looked up): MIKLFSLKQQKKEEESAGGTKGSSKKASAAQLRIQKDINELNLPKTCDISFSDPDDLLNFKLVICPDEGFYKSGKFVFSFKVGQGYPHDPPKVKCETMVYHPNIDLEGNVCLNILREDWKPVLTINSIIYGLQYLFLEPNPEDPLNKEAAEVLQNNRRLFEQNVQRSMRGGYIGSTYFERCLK
Target sequence (Q13564 whole entry, looked up): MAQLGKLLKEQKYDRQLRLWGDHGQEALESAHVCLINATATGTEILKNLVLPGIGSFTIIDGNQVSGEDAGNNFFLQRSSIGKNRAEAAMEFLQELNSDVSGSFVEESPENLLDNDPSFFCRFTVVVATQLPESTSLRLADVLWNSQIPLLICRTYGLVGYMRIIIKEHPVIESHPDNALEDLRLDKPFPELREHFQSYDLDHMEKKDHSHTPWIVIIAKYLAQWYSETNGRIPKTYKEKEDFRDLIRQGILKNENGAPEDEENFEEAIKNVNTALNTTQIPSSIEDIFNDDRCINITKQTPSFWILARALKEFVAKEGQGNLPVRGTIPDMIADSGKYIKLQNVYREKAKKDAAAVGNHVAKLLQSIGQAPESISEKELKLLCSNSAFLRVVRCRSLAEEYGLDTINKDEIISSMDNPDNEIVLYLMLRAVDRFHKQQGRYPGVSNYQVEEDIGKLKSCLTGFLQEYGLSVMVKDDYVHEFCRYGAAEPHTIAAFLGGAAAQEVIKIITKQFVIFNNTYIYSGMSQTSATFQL
KLK7 zymogen act: activators of human kallikrein-7 zymogen. activation, % at 7 µM. P49862. 370,000 compounds, 0.9% hits. purified proKLK7, EDANS-DABCYL substrate fluorescence; 100% is mature enzyme control, 0% vehicle;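 active = activation above the mean of all tested compounds plus 3 SD, computed per campaign excluding outliers beyond control limits, cut at about 13% in these data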
KLK7 act conf: confirmation of human kallikrein-7 zymogen activators; shares compounds with KLK7 zymogen act; purified proKLK7, EDANS-DABCYL substrate fluorescence; scaled: vehicle 0, mature enzyme 100; activation, % at 7 µM; 3,200 compounds, 68% hits; AID 686949;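 active = activation, as change over the incubation, above the mean of all tested compounds plus 3 SD, cut at about 13% in these data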
EDANS interfere: optically interferes with EDANS-DABCYL signal, flagging KLK7 hits | activation, % at 7 µM | 3,200 compounds, 80% hits | shares compounds with KLK7 zymogen act | AID 686952 | EDANS-DABCYL substrate fluorescence interference, no enzyme, 4 h; solvent 0%, active enzyme control 100%;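 active = activation above the all-compound mean plus 3 SD, ignoring values outside control-based bounds, cut at about 4.8% in these data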;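 also: value is the 4 h activation minus the activation read at time zero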
K7 EDANS ctr: EDANS fluorescence interference in dose response, no enzyme; EC50, µM; shares compounds with KLK7 zymogen act; EDANS-DABCYL peptide fluorescence interference; 250 compounds, 20% hits;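 active = compounds that raise the fluorescence signal in this interference counterscreen, with EC50 at or below 10 µM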;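 also: intact quenched peptide substrate alone read at 355 nm excitation and 520 nm emission; signal is fluorescence gain from T0 to T4 after four hours at room temperature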
Large screens that a line does not name were inactive (follow-up assays come after a bar, where shown); ! = not active in a repeat.

C[C@H](NC(=O)C1CCN(S(=O)(=O)c2ccccc2)CC1)C(=O)NCc1cccnc1	none
N=c1c(C(=O)NCC2CCCO2)cc2c(=O)n3ccccc3nc2n1Cc1ccco1 (stereo unspecified)	KLK7 zymogen act 15 (not shown: Neddylation inh) | KLK7 act conf 41 | EDANS interfere 38
O=C(c1ccco1)N1CCN(Cc2cc(=O)oc3cc(O)ccc23)CC1	KLK7 zymogen act 90 (not shown: Neddylation inh) | KLK7 act conf 57 | EDANS interfere 68
O=C1CC(O)(C(F)(F)F)Oc2c1ccc1ccccc21 (stereo unspecified)	KLK7 zymogen act 54 (not shown: Neddylation inh) | KLK7 act conf inactive | EDANS interfere 5.3
COCC(=O)N(C)c1nnc(-c2cnc(C)cn2)s1	KLK7 zymogen act 17 | KLK7 act conf 70 | EDANS interfere 81
C=CCn1c(=N)c(C(=O)NCCCOC)cc2c(=O)n3ccccc3nc21	KLK7 zymogen act 136 | KLK7 act conf 57 | EDANS interfere 67
OC(c1ccccc1)(c1ccccc1)C1CCN(CCCNc2ccccc2Br)CC1	none (no result: FAS-TE inh, PfG6PD inh, Neddylation inh)
O=C(CSc1nc2ccccc2n1Cc1ccccc1)NN=Cc1c[nH]c2ccccc12	none (no result: FAS-TE inh, PfG6PD inh, Neddylation inh)
CN1CCN(S(=O)(=O)c2ccc3c4c(cccc24)C(=O)N3)CC1	KLK7 zymogen act 66 (not shown: Neddylation inh) | KLK7 act conf 41 | EDANS interfere 49
CC(C)N(C(=O)[C@H]1C[C@H](CC(=O)NC(C)(C)C)C(=O)N2CCc3c([nH]c4cc(-c5ccco5)ccc34)[C@]12C)C(C)C	KLK7 zymogen act 20 (not shown: Neddylation inh) | KLK7 act conf inactive | EDANS interfere 20
CCOC(=O)C1CCN(C(=O)c2cc3c(s2)-c2ccccc2OC3)CC1	KLK7 zymogen act 14 (not shown: Neddylation inh) | KLK7 act conf inactive | EDANS interfere inactive
COc1ccc(S[C@]2(C(=O)N3CCN(C(C)=O)CC3)CC(=O)N(C(=O)c3ccccc3)[C@@H]2c2ccc(OC)cc2)cc1	none (no result: FAS-TE inh, PfG6PD inh, Neddylation inh)
COC(=O)CS(=O)(=O)c1cccc2cccnc12	KLK7 zymogen act 16 | KLK7 act conf 13 | EDANS interfere 13
Cc1cc(C)c2c(n1)nn1c(C)c(CCC(=O)NCc3ccco3)c(C)nc21	KLK7 zymogen act 15 (not shown: Neddylation inh) | KLK7 act conf inactive | EDANS interfere inactive
O=c1oc2cc(O)ccc2c2ccccc12	none
CCN(C(=O)c1cc2c(=O)n3ccccc3nc2n1CCCOC)C1CCCCC1	KLK7 zymogen act 55 (not shown: Neddylation inh) | KLK7 act conf 76 | EDANS interfere 78
COC(=O)[C@]12C[C@H](CC(=O)NCCc3ccccc3OC)C(=O)N(Cc3cccc4ccccc34)C1=C[C@H](C1CCCC1)O[C@@H]2C	none (no result: FAS-TE inh, PfG6PD inh, Neddylation inh)
CC(C)CC(=O)c1c[nH]c(C(=O)NCC2CCCO2)c1 (stereo unspecified)	none
CCC(C)C(NC(=O)c1ccccc1)C(=O)N1CCN(C(=O)c2ccccc2)CC1 (stereo unspecified)	none
COC(=O)c1cc2c(s1)-c1ccccc1OC2	KLK7 zymogen act 82 (not shown: Neddylation inh) | KLK7 act conf 76 | EDANS interfere 80
CCC(=O)c1cc2c(C)cc(=O)oc2c(C)c1OC(C)=O	KLK7 zymogen act 453 | KLK7 act conf 804 | EDANS interfere 772
c1coc(-c2cc3nc(NCc4ccc5c(c4)OCO5)ccn3n2)c1	none (not shown: PfG6PD inh, Neddylation inh)
Cc1ccccc1CN1CCCCC(NC(=O)Cc2cccs2)C1=O (stereo unspecified)	none (no result: FAS-TE inh, PfG6PD inh, Neddylation inh)
COc1cccc2cccc(/C=N/n3cnnc3)c12	KLK7 zymogen act 15 (not shown: Neddylation inh) | KLK7 act conf 15 | EDANS interfere 10 | K7 EDANS ctr inactive
COc1ccccc1C1C=C(c2ccc(C)cc2)Nc2nnnn21 (stereo unspecified)	KLK7 zymogen act 19 (not shown: Neddylation inh) | KLK7 act conf 22 | EDANS interfere 17 | K7 EDANS ctr inactive
CCOC(=O)c1cc2c(=O)n3ccccc3nc2n(CCCOC)c1=NC(C)=O	KLK7 zymogen act 61.9 (not shown: Neddylation inh) | KLK7 act conf inactive | EDANS interfere 7.2
CCn1c(C)cc(C(=O)CN2C(=O)c3ccccc3S2(=O)=O)c1C	none
Cc1cc(=O)oc2c(CN3CCCC3)c(O)ccc12	KLK7 zymogen act 45 (not shown: Neddylation inh) | KLK7 act conf 76 | EDANS interfere 75
COc1cccc(-c2cc(C(=O)NC3CCCC3)c3ccccc3n2)c1	none
